Inconclusive results are not listed. A call without a number means that no potency is given here. Calls of active or inactive are those of the source. Calls come from the whole dose curve; as a rule, active = well fitted curve in the direction sought with a large enough effect in the repeat runs; inconclusive = weak or mixed curves; inactive = no such curve, though single readings can be large; an effect the other way counts as inactive or inconclusive.

Sequence of Luciferin 4-monooxygenase (Photinus pyralis) (P08659 whole entry, looked up): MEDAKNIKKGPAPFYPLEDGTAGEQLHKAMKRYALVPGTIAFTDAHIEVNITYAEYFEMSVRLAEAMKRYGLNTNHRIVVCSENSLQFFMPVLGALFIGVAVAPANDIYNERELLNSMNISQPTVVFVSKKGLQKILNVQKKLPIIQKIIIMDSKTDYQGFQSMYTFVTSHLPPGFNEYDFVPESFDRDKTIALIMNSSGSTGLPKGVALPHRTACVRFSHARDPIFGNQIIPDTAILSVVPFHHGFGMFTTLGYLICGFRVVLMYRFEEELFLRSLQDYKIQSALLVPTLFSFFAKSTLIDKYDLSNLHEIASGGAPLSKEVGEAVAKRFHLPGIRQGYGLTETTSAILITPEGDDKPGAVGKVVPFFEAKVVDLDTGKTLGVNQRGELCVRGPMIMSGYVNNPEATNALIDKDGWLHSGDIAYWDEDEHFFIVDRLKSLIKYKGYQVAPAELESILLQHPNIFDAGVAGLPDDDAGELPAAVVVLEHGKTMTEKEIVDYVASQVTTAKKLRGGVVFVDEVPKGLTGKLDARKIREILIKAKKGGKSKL

For the first assay, the target named is Luciferin 4-monooxygenase (Photinus pyralis) (UniProt P08659). The experiment in a line: qHTS assay to identify small molecule inhibitors of firefly luciferase (AID 1224835). Note: nearly all actives have a fitted effect of over 25% in size. Particulars: purified P. pyralis luciferase, luminescence inhibition; series mostly up to 115 µM. The gist of the method:
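Biochemical qHTS: compounds run as interplate titrations against purified firefly enzyme, with D-luciferin and ATP each at its KM concentration. Light output recorded by CCD imaging.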
As to `O=S(=O)(O)c1cc(S(=O)(=O)O)c2ccc3c(S(=O)(=O)O)cc(S(=O)(=O)O)c4ccc1c2c43`, the activity change, negative = inhibition was -0.173% [at 23.6 µM] (inactive).
For the compound `CC(C)(C)c1cc(/C=C2\SC(=N)NC2=O)cc(C(C)(C)C)c1O`, the Potency result was “inactive”.
Take `Clc1cc(Cl)c(-c2c(Cl)c(Cl)cc(Cl)c2Cl)cc1Cl`: the Potency entry was “inactive”.
On the same count and under the same terms, then `O=C(O)CCn1c2c(c3ccccc31)C[C@H](NS(=O)(=O)c1ccc(F)cc1)CC2`, with “inactive”.
`O=C(O)c1cccc(Cl)n1`: the Potency entry was “inactive”.
Turning to `CCCCCCCCCCCCCc1ccccc1`, the Potency result is “inactive”.
Take `CCCCCCC(C)Nc1ccc(Nc2ccccc2)cc1` (stereo not drawn): the Potency result was “inactive”.
The same measure, in the same setting: then `CCCCCCC(C)OC(=O)COc1nc(F)c(Cl)c(N)c1Cl` (stereo not drawn), with “inactive”.
`C/C=C/c1ccc(OC)c(OC)c1`: the Potency result is “inactive”.
On the same count and under the same terms, then `O=C(O)CCCCCCC(=O)O`, with “inactive”; and `Cc1cc(C)c(C=O)c(C)c1`, with “inactive”.
`CCC(C)C(=O)OC` (stereo not drawn): the Potency entry was “inactive”.
The same measure, in the same setting: then `CC1(C)C(=O)N(CO)C(=O)N1CO`, with “inactive”; and `CCCCCCCC(C)=O`, with “inactive”.
`CCCCC(CC)COC(=O)c1ccc(O)cc1` (stereo not drawn): the Potency entry was “inactive”.
For the compound `C=C/C=C/C=C/CCCCC`, the activity change, negative = inhibition was 0.374% [at 23.6 µM] (inactive).
Take `Clc1nc2ccccc2s1`: the Potency entry was “inactive”.
With `COc1nccnc1CC(C)C`, the Potency entry is “inactive”.
As for `CCOB(OCC)OCC`, the Potency result was “inactive”.
Still for that read-out and setting: the entry for `CC1CCCCN1CCCOC(=O)c1ccc(OC2CCCCC2)cc1` (stereo not drawn) is “inactive”.
In the case of `Oc1c(Br)cc(Br)c2cccnc12`, the Potency result is “inactive”.
For `CCC(=O)CC(C)CC` (stereo not drawn), the activity change, negative = inhibition was 4.97% [at 0.435 µM] (inactive).
Consider `c1ccc(Sc2ccccc2)cc1`, for which the Potency result is “inactive”.
Consider `CCCCCCCCCCc1ccccc1`, for which the Potency result is “inactive”.
As for `CC(C)=CC1CC(C)CCO1` (stereo not drawn), the Potency result is “inactive”.
In the case of `CCc1ccc(O)c(C(C)(C)C)c1`, the Potency result is “inactive”.
Still for that read-out and setting: then `CCC(C)c1ccccc1` (stereo not drawn), with “inactive”; and `Clc1cccnc1`, with “inactive”.
In the case of `CNC(=S)NN`, the Potency entry was “inactive”.
On the same count and under the same terms, then `Cc1cc(=O)[nH]c(=O)[nH]1`, with “inactive”.
Regarding `CC(=O)OC1CCCCC1`, the Potency entry is “inactive”.
In the case of `COC(=O)CC(C)CCC=C(C)C` (stereo not drawn), the Potency entry was “inactive”.
On to `O=S(=O)(O)CCCN1CCOCC1`, for which the Potency entry is “inactive”.
Still for that read-out and setting: the entry for `Cc1cn[nH]c1` is “inactive”; for `CC(CN(C)C)CN1c2ccccc2CCc2ccccc21` (stereo not drawn) it is “inactive”.
On the same count and under the same terms, then `O=Cc1ccc(F)cc1`, with “inactive”.

Test system in the next assay: not listed separately
The experiment in a line: qHTS assay to identify small molecule agonists of the constitutive androstane receptor (CAR) signaling pathway - cell viability counter screen (AID 1224836). Note: nearly all actives have a fitted effect of over 45% in size. Note: potency is the fitted concentration of half-maximal effect. The conditions noted are these: HepG2-CYP2B6-hCAR viability, CellTiter-Fluor, 23 h, PK11195 added to every well; series mostly up to 92.4 µM. The gist of the method:
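Compound titrations (15 concentrations) went onto HepG2-CYP2B6-hCAR cells 4 h after seeding, alongside PK11195 at a final 0.75 uM; a 23 h, 37 C/5% CO2 incubation preceded CellTiter-Fluor viability measurement.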
As to `O=S(=O)(O)c1cc(S(=O)(=O)O)c2ccc3c(S(=O)(=O)O)cc(S(=O)(=O)O)c4ccc1c2c43`, the viability change, negative = cytotoxic was 3.39% [at 19 µM] (inactive).
On to `CC(C)(C)c1cc(/C=C2\SC(=N)NC2=O)cc(C(C)(C)C)c1O`, for which the Potency entry was “inactive”.
As to `Clc1cc(Cl)c(-c2c(Cl)c(Cl)cc(Cl)c2Cl)cc1Cl`, the Potency result was “inactive”.
As to `O=C(O)CCn1c2c(c3ccccc31)C[C@H](NS(=O)(=O)c1ccc(F)cc1)CC2`, the Potency result was “inactive”.
Turning to `O=C(O)c1cccc(Cl)n1`, the Potency entry is “inactive”.
As for `CCCCCCCCCCCCCc1ccccc1`, the Potency result is “inactive”.
`CCCCCCC(C)Nc1ccc(Nc2ccccc2)cc1` (stereo not drawn): the Potency result is “inactive”.
Still for that read-out and setting: then `CCCCCCC(C)OC(=O)COc1nc(F)c(Cl)c(N)c1Cl` (stereo not drawn), with “inactive”; and `C/C=C/c1ccc(OC)c(OC)c1`, with “inactive”; and `O=C(O)CCCCCCC(=O)O`, with “inactive”.
`Cc1cc(C)c(C=O)c(C)c1`: the Potency entry was “inactive”.
As for `CCC(C)C(=O)OC` (stereo not drawn), the Potency result was “inactive”.
On the same count and under the same terms, the entry for `CC1(C)C(=O)N(CO)C(=O)N1CO` is “inactive”; for `CCCCCCCC(C)=O` it is “inactive”.
As for `CCCCC(CC)COC(=O)c1ccc(O)cc1` (stereo not drawn), the Potency entry was “inactive”.
Regarding `C=C/C=C/C=C/CCCCC`, the viability change, negative = cytotoxic is -0.14% [at 19 µM] (inactive).
As for `Clc1nc2ccccc2s1`, the Potency entry is “inactive”.
For `COc1nccnc1CC(C)C`, the Potency entry was “inactive”.
Still for that read-out and setting: then `CCOB(OCC)OCC`, with “inactive”; and `CC1CCCCN1CCCOC(=O)c1ccc(OC2CCCCC2)cc1` (stereo not drawn), with “inactive”.
`Oc1c(Br)cc(Br)c2cccnc12`: the Potency entry is “inactive”.
Turning to `CCC(=O)CC(C)CC` (stereo not drawn), the viability change, negative = cytotoxic is -0.276% [at 0.349 µM] (inactive).
With `c1ccc(Sc2ccccc2)cc1`, the Potency result is “inactive”.
As to `CCCCCCCCCCc1ccccc1`, the Potency entry was “inactive”.
In the case of `CC(C)=CC1CC(C)CCO1` (stereo not drawn), the Potency entry is “inactive”.
Still for that read-out and setting: the entry for `CCc1ccc(O)c(C(C)(C)C)c1` is “inactive”.
On to `CCC(C)c1ccccc1` (stereo not drawn), for which the Potency result is “inactive”.
For the compound `Clc1cccnc1`, the Potency entry was “inactive”.
For `CNC(=S)NN`, the Potency is 43.3 µM (active).
On to `Cc1cc(=O)[nH]c(=O)[nH]1`, for which the Potency entry was “inactive”.
In the case of `CC(=O)OC1CCCCC1`, the Potency result is “inactive”.
On the same count and under the same terms, the entry for `COC(=O)CC(C)CCC=C(C)C` (stereo not drawn) is “inactive”; for `O=S(=O)(O)CCCN1CCOCC1` it is “inactive”.
Consider `Cc1cn[nH]c1`, for which the Potency entry was “inactive”.
On to `CC(CN(C)C)CN1c2ccccc2CCc2ccccc21` (stereo not drawn), for which the Potency entry was “inactive”.
For the compound `O=Cc1ccc(F)cc1`, the Potency result is “inactive”.

Test system in another assay: not listed separately
Nature of the assay: qHTS assay to identify small molecule antagonists of the constitutive androstane receptor (CAR) signaling pathway - cell viability counter screen (AID 1224837). Note: nearly all actives have a fitted effect of over 45% in size. Note: potency is the fitted concentration of half-maximal effect. Particulars: HepG2-CYP2B6-hCAR viability, CellTiter-Fluor, 23 h, co-treated with 50 nM CITCO; series mostly up to 92.4 µM. The gist of the method:
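Fluorescence from CellTiter-Fluor served as the viability signal. Human hepatoma HepG2 cells stably bearing hCAR and CYP2B6-2.2kb received compound plus CITCO (50 nM final) for 23 hr.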
As to `O=S(=O)(O)c1cc(S(=O)(=O)O)c2ccc3c(S(=O)(=O)O)cc(S(=O)(=O)O)c4ccc1c2c43`, the activity change, negative = cytotoxicity is 0.0028% [at 19 µM] (inactive).
Regarding `CC(C)(C)c1cc(/C=C2\SC(=N)NC2=O)cc(C(C)(C)C)c1O`, the Potency entry was “inactive”.
`Clc1cc(Cl)c(-c2c(Cl)c(Cl)cc(Cl)c2Cl)cc1Cl`: the Potency result was “inactive”.
Turning to `O=C(O)CCn1c2c(c3ccccc31)C[C@H](NS(=O)(=O)c1ccc(F)cc1)CC2`, the Potency entry was “inactive”.
In the case of `O=C(O)c1cccc(Cl)n1`, the Potency result was “inactive”.
Consider `CCCCCCCCCCCCCc1ccccc1`, for which the Potency result is “inactive”.
As to `CCCCCCC(C)Nc1ccc(Nc2ccccc2)cc1` (stereo not drawn), the Potency result was “inactive”.
As to `CCCCCCC(C)OC(=O)COc1nc(F)c(Cl)c(N)c1Cl` (stereo not drawn), the Potency entry is “inactive”.
For `C/C=C/c1ccc(OC)c(OC)c1`, the Potency result is “inactive”.
Consider `O=C(O)CCCCCCC(=O)O`, for which the Potency entry was “inactive”.
As for `Cc1cc(C)c(C=O)c(C)c1`, the Potency result was “inactive”.
In the case of `CCC(C)C(=O)OC` (stereo not drawn), the Potency result is “inactive”.
Consider `CC1(C)C(=O)N(CO)C(=O)N1CO`, for which the Potency result is “inactive”.
Turning to `CCCCCCCC(C)=O`, the Potency entry was “inactive”.
The same measure, in the same setting: then `CCCCC(CC)COC(=O)c1ccc(O)cc1` (stereo not drawn), with “inactive”.
As to `C=C/C=C/C=C/CCCCC`, the activity change, negative = cytotoxicity is -1.33% [at 19 µM] (inactive).
With `Clc1nc2ccccc2s1`, the Potency result is “inactive”.
Turning to `COc1nccnc1CC(C)C`, the Potency entry was “inactive”.
Same read-out and setting: the entry for `CCOB(OCC)OCC` is “inactive”; for `CC1CCCCN1CCCOC(=O)c1ccc(OC2CCCCC2)cc1` (stereo not drawn) it is “inactive”.
Consider `Oc1c(Br)cc(Br)c2cccnc12`, for which the Potency entry is “inactive”.
`CCC(=O)CC(C)CC` (stereo not drawn): the activity change, negative = cytotoxicity is 5.84% [at 0.349 µM] (inactive).
On to `c1ccc(Sc2ccccc2)cc1`, for which the Potency result was “inactive”.
On to `CCCCCCCCCCc1ccccc1`, for which the Potency entry was “inactive”.
In the case of `CC(C)=CC1CC(C)CCO1` (stereo not drawn), the Potency result is “inactive”.
Still for that read-out and setting: the entry for `CCc1ccc(O)c(C(C)(C)C)c1` is “inactive”.
In the case of `CCC(C)c1ccccc1` (stereo not drawn), the Potency result is “inactive”.
On to `Clc1cccnc1`, for which the Potency entry was “inactive”.
As to `CNC(=S)NN`, the Potency was 17.2 µM (active).
`Cc1cc(=O)[nH]c(=O)[nH]1`: the Potency result was “inactive”.
For `CC(=O)OC1CCCCC1`, the Potency entry was “inactive”.
In the case of `COC(=O)CC(C)CCC=C(C)C` (stereo not drawn), the Potency result is “inactive”.
For `O=S(=O)(O)CCCN1CCOCC1`, the Potency result is “inactive”.
On the same count and under the same terms, then `Cc1cn[nH]c1`, with “inactive”.
Turning to `CC(CN(C)C)CN1c2ccccc2CCc2ccccc21` (stereo not drawn), the Potency result was “inactive”.
On to `O=Cc1ccc(F)cc1`, for which the Potency result was “inactive”.
